Results on 40 molecules are retold here after PubChem BioAssay (NCI).

The panel holds about 83,000 compounds, 20% with a hit somewhere; the sample as a whole holds those more often.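 Activity criterion: percent growth below 10, measured after cells in 96-well plates were exposed to a single compound concentration for 48 hours.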 Values without a mark were called inactive. The source made the active and inactive calls.

This test concerns MDA-MB-468 breast. Nature of the test: NCI-60 one-dose screen, 48 h (100 = growth as untreated, 0 = no growth, -100 = all killed). The settings on record: 10 µM unless noted.
`O=C1Nc2ccccc2/C1=C\c1nc(-c2ccccc2)n2ccccc12`: the growth is -1.63% (active).
For `CCCCn1c2cc(OCc3cn(-c4ccc(Cl)cc4)nn3)ccc2c2ccnc(C)c21` the value was 22.3%; for `CC1(C)CC(=O)C(c2c(-c3ccccc3)[nH]c3[nH]c(=S)[nH]c(=O)c23)=C(O)C1`, 109%.
Turning to `O=C(CCNC(=O)c1nc(-c2ccccc2)n(-c2ccc(Cl)cc2)n1)NO`, the growth is 107%.
`O=C(O)c1ccc(-n2cc(CNc3cc(F)c(F)c(F)c3)c(-c3cccc(F)c3)n2)cc1`: the growth was 95.4%.
As for `COc1ccc2c(N)ncc(C#Cc3cc(C(=O)Nc4ccc(CN5CCN(C)CC5)c(C(F)(F)F)c4)cnc3C)c2c1`, the figure is 46.7%; as for `O=c1cc(-c2ccc3c(c2)OCCO3)oc2cc(Cl)ccc12`, 66.4%; as for `CCOc1ccc(S(=O)(=O)Nc2ccc3c(c2)N(S(=O)(=O)CC)CCC3)cc1`, 85.4%.
For the molecule `COc1cccc(N2CCN(C3=C(Cl)C(=O)c4ncccc4C3=O)CC2)c1`, the growth is -63.6% (active).
For `COc1ccc(-c2cnc(SCC(=O)Nc3ccc(-c4nc5ccccc5s4)cc3)n2-c2ccc(OC)cc2)cc1` the value was -12.7% (active).
As for `O=c1/c(=C\c2ccc(-c3ccccc3)o2)sc2nc(-c3ccccc3)nn12`, the figure is 124%; as for `Clc1ccc(OCc2nc(-c3ccccc3)n[nH]2)c(Cl)c1`, 99.1%; as for `COC(=O)c1nc(N)nc(C(=O)OC)c1C(=O)c1ccc(F)cc1`, 101%.
As for `COc1cc(CNc2oc(-c3ccccc3)c(-c3ccccc3)c2C#N)cc(CN2CCN(C)CC2)c1O`, the figure is 57.4%; as for `CC1=CCC(OC(=O)C(C)(C)CCC(O)(C(=O)OC2(C(C)C)CCC3(C)OC3C2)C(C)C)(C(C)C)CC1` (stereo not given), -64.4% (active).
Consider `COc1ccc2nc(-c3ccccc3)cc(C(C)=O)c2c1`, for which the growth was 68%.
For `Oc1ccc(/C=N/N=C2c3ccccc3-c3ccccc32)c(O)c1` the value was -1.47% (active).
For `CC(Cc1cccc(C(F)(F)F)c1)NCCOC(=O)c1ccccc1` (stereo not given) the value was 107%; for `O=C1C=CC(=CC=C2C=CN(CCCCCCCCCCCO)C=C2)C=C1`, -37.4% (active); for `C=C1C(=O)O[C@H]2[C@H]1CC/C(COC(=O)NCCc1cccc(OC)c1)=C\CC[C@@]1(C)O[C@@H]21`, 18.9%.
As for `CCOC(=O)c1csc(NC(=O)CSc2nc3sc4c(c3c(=O)n2-c2ccc(Cl)cc2)CCCC4)n1`, the figure is 102%; as for `O=[N+]([O-])C1C(c2ccccc2)C12c1ccccc1-c1ccccc12` (stereo not given), -26% (active); as for `CCOc1ccc2[nH]c(=S)sc2c1`, 107%.
As for `CC(=O)N1C(=S)NC(=O)C1Cn1c(-c2ccccc2)nc2ccccc21` (stereo not given), the growth is 96.8%.
As for `COc1ccc(C(=O)c2c(N)c(C#N)cn2-c2ccc(Cl)cc2Cl)cc1`, the figure is 89.5%; as for `CC(=O)c1ccc(NCn2nc(-c3ccc(Cl)cc3)oc2=S)cc1`, 100%.
As for `CC(=O)Nc1cccc(Nc2nc(N[C@H](C)c3ccccc3)c3ccccc3n2)c1`, the figure is 6.66% (active); as for `O=C1c2ccccc2C(=Cc2ccccc2)c2ccccc21`, -7.09% (active); as for `CCCCCc1ccnc(CC(=O)c2ccc(OC)cc2)c1`, 65.5%.
Take `CCN(c1cc(-c2ccc(CN3CCC(/C=C/S(=O)(=O)c4ccccc4)CC3)cc2)cc(C(=O)NCc2c(C)cc(C)[nH]c2=O)c1C)C1CCOCC1`: the growth is 55.9%.
Regarding `COc1cc2nc(Cl)nc(Nc3cccc(C4=Nc5c(N)nc(N)nc5NC(c5ccc(F)cc5)C4)c3)c2cc1OC` (stereo not given), the growth was 45.8%.
For `c1cc2ccc3cc2cc1CNCCN1CCNCc2ccc4ccc(cc4c2)CNCCN(CCNC3)CCNCc2ccc3ccc(cc3c2)CNCC1` the value was -45.2% (active).
For `Cc1cc(C)c(O)c(C(=O)CC(Br)C(=O)O)c1` (stereo not given) the value was 74.9%; for `CN(C)C=Nc1cc(Cl)ccc1Cl`, 102%.
As for `COc1cc2[nH]c(C(=O)c3cc(OC)c(OC)c(OC)c3)c(N)c2cc1C#CC1CC1`, the figure is 23.4%; as for `CCCCCCC(O)(c1ccc(F)cc1)C(CN1CCOCC1)c1ccccc1` (stereo not given), 28%; as for `CC(C)(C)OC(=O)NCc1ccc(CNc2c([N+](=O)[O-])cnc3ccccc23)cc1`, 22.2%.
`O=C1C(Nc2ccc(Br)cc2)=C(I)C(=O)c2ncccc21`: the growth was -81.4% (active).
Turning to `c1ccc(OCc2nnc(-c3ccc(Oc4ccccc4)cc3)o2)cc1`, the growth is 111%.
As for `CC(=O)Nc1ccc2c(c1)Cc1cc(F)ccc1-2`, the figure is 101%.
